Laboratory results from PubChem BioAssay AID1159580 (chemical genetic matrix, 2015).
In all, about 5,500 compounds went through this assay and about 2,000 (36%) were called active. Roughly 18% stayed inconclusive and do not appear here. Cut-off read from the data, not from the text of the source: active = normalized growth mostly below about 0.91 (no sharp cut-off); inconclusive = no clear call, values can overlap the other calls; inactive = mostly above about 0.92. The list shows a part of the results.

Assay: chemical genetic growth profiling, strain panel (AID 1159580);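 note: tested at 20 µM; growth read once vehicle control cultures reached saturation at 30 °C; 1 = growth at the plate median or of vehicle wells; lower values mean less growth of the strain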
Conditions: growth OD

Measured: normalized growth

COc1c(O)cccc1O
inactive: S. cerevisiae deletion strains, locus YJL187C, strain SWE1, hits give low values 1.02 | S. cerevisiae deletion strains, locus YJR043C, strain POL32, hits give low values 1.03 | S. cerevisiae deletion strains, locus YJR066W, strain TOR1, hits give low values 0.977 | S. cerevisiae deletion strains, locus YJR075W, strain HOC1, hits give low values 1.02 | S. cerevisiae deletion strains, locus YKL009W, strain mrt4, hits give low values 1.05 | S. cerevisiae deletion strains, locus YKL068W, hits give low values 0.99 | S. cerevisiae deletion strains, locus YKL085W, strain MDH1 (second series), hits give low values 1.01 | S. cerevisiae deletion strains, locus YKL085W, strain MDH1, hits give low values 1.01 | S. cerevisiae deletion strains, locus YKL160W, strain elf1, hits give low values 1.01 | S. cerevisiae deletion strains, locus YKR001C, strain vps1, hits give low values 1.08 | S. cerevisiae deletion strains, locus YKR026C, strain gcn3, hits give low values 1.02 | S. cerevisiae deletion strains, locus YKR091W, strain srl3, hits give low values 1.02 | S. cerevisiae deletion strains, locus YLL001W, strain dnm1, hits give low values 1.03 | S. cerevisiae deletion strains, locus YLL026W, hits give low values 1.02 | S. cerevisiae deletion strains, locus YLL041C, strain sdh2, hits give low values 1.02 | S. cerevisiae deletion strains, locus YLR027C, strain aat2, hits give low values 1.01 | S. cerevisiae deletion strains, locus YLR039C, strain RIC1, hits give low values 1.11 | S. cerevisiae deletion strains, locus YLR058C, strain SHM2, hits give low values 1.03 | S. cerevisiae deletion strains, locus YLR102C, strain apc9, hits give low values 1 | S. cerevisiae deletion strains, locus YLR113W, strain HOG1, hits give low values 1.04 | S. cerevisiae deletion strains, locus YLR221C, strain rsa3, hits give low values 1.03 | S. cerevisiae deletion strains, locus YLR258W, strain gsy2, hits give low values 1.02 | S. cerevisiae deletion strains, locus YLR262C, strain YPT6 (second series), hits give low values 1.03 | S. cerevisiae deletion strains, locus YLR268W, strain sec22, hits give low values 1.05 | S. cerevisiae deletion strains, locus YLR320W, strain mms22, hits give low values 1.04 | S. cerevisiae deletion strains, locus YLR330W, strain CHS5, hits give low values 1.01 | S. cerevisiae deletion strains, locus YLR342W, strain FKS1, hits give low values 1.03 | S. cerevisiae deletion strains, locus YLR357W, strain rsc2, hits give low values 1.03 | S. cerevisiae deletion strains, locus YLR370C, strain arc18, hits give low values 1.02 | S. cerevisiae deletion strains, locus YLR371W, strain rom2, hits give low values 1.03 | S. cerevisiae deletion strains, locus YLR384C, strain iki3, hits give low values 1.01 | S. cerevisiae deletion strains, locus YLR418C, strain cdc73, hits give low values 1.1 | S. cerevisiae deletion strains, locus YML016C, strain PPZ1, hits give low values 1.01 | S. cerevisiae deletion strains, locus YML032C, strain rad52, hits give low values 1.01 | S. cerevisiae deletion strains, locus YML120C, strain ndi1, hits give low values 1.01 | S. cerevisiae deletion strains, locus YML124C, strain tub3, hits give low values 1 | S. cerevisiae deletion strains, locus YMR058W, strain fet3, hits give low values 1.03 | S. cerevisiae deletion strains, locus YMR078C, strain ctf18, hits give low values 1.02 | S. cerevisiae deletion strains, locus YMR125W, strain sto1, hits give low values 1.01 | S. cerevisiae deletion strains, locus YMR129W, hits give low values 1.02 | S. cerevisiae deletion strains, locus YMR205C, strain PFK2, hits give low values 1.03 | S. cerevisiae deletion strains, locus YMR223W, strain ubp8, hits give low values 1.03 | S. cerevisiae deletion strains, locus YMR231W, strain pep5, hits give low values 1 | S. cerevisiae deletion strains, locus YMR307W, strain GAS1, hits give low values 1.13 | S. cerevisiae deletion strains, locus YNL067W, strain RPL9B, hits give low values 0.97 | S. cerevisiae deletion strains, locus YNL071W, strain lat1, hits give low values 1.03 | S. cerevisiae deletion strains, locus YNL153C, strain GIM3, hits give low values 1.02 | S. cerevisiae deletion strains, locus YNL183C, strain NPR1, hits give low values 0.984 | S. cerevisiae deletion strains, locus YNL209W, strain ssb2, hits give low values 1.01 | S. cerevisiae deletion strains, locus YNL233W, strain BNI4, hits give low values 1.03 | S. cerevisiae deletion strains, locus YNL248C, strain rpa49, hits give low values 1.04 | S. cerevisiae deletion strains, locus YNL250W, strain rad50, hits give low values 1.05 | S. cerevisiae deletion strains, locus YNL271C, strain bni1, hits give low values 1.02 | S. cerevisiae deletion strains, locus YNL298W, strain CLA4, hits give low values 1.03 | S. cerevisiae deletion strains, locus YNL307C, strain MCK1, hits give low values 1.01 | S. cerevisiae deletion strains, locus YNL322C, strain KRE1 (second series), hits give low values 1.02 | S. cerevisiae deletion strains, locus YNL322C, strain KRE1, hits give low values 0.99 | S. cerevisiae deletion strains, locus YNR049C, strain mso1, hits give low values 1.02 | S. cerevisiae deletion strains, locus YNR052C, strain pop2, hits give low values 1.04 | S. cerevisiae deletion strains, locus YOL012C, strain htz1 0.853 | S. cerevisiae deletion strains, locus YOL147C, strain pex11, hits give low values 0.999 | S. cerevisiae deletion strains, locus YOR001W, strain rrp6, hits give low values 1.02 | S. cerevisiae deletion strains, locus YOR061W, strain CKA2, hits give low values 1.01 | S. cerevisiae deletion strains, locus YOR069W, strain VPS5, hits give low values 0.996 | S. cerevisiae deletion strains, locus YOR070C, strain gyp1, hits give low values 1.01 | S. cerevisiae deletion strains, locus YOR080W, strain dia2, hits give low values 1.03 | S. cerevisiae deletion strains, locus YOR083W, strain WHI5, hits give low values 1.03 | S. cerevisiae deletion strains, locus YOR106W, strain vam3, hits give low values 1.06 | S. cerevisiae deletion strains, locus YOR136W, strain idh2, hits give low values 1.02 | S. cerevisiae deletion strains, locus YOR144C, strain elg1, hits give low values 1.01 | S. cerevisiae deletion strains, locus YOR184W, strain ser1, hits give low values 1.06 | S. cerevisiae deletion strains, locus YOR231W, strain MKK1, hits give low values 1.03 | S. cerevisiae deletion strains, locus YOR265W, strain rbl2, hits give low values 1.01 | S. cerevisiae deletion strains, locus YOR270C, strain vph1, hits give low values 1.13 | S. cerevisiae deletion strains, locus YOR290C, strain snf2, hits give low values 1.03 | S. cerevisiae deletion strains, locus YOR316C, strain cot1, hits give low values 1 | S. cerevisiae deletion strains, locus YPL051W, strain arl3, hits give low values 0.998 | S. cerevisiae deletion strains, locus YPL078C, strain atp4, hits give low values 1.03 | S. cerevisiae deletion strains, locus YPL106C, strain sse1, hits give low values 1.04 | S. cerevisiae deletion strains, locus YPL240C, strain hsp82, hits give low values 1.02 | S. cerevisiae deletion strains, locus YPL256C, strain CLN2, hits give low values 1.01 | S. cerevisiae deletion strains, locus YPR119W, strain clb2, hits give low values 1.01 | S. cerevisiae deletion strains, locus YPR141C, strain kar3, hits give low values 1.01 | S. cerevisiae deletion strains, locus YPR163C, strain tif3, hits give low values 1.03 | S. cerevisiae deletion strains, locus YPR167C, strain met16, hits give low values 1.04 | S. cerevisiae deletion strains, strain wtn01, hits give low values 1.04 | S. cerevisiae strains, strain wild type, hits give low values 1
